16 compounds from ChEMBL document CHEMBL1961873, “Compounds: GSK PKIS; Assays: Nanosyn kinase panel” (2012) can be followed below.

Assay [1] deals with Mast/stem cell growth factor receptor Kit (Homo sapiens) (UniProt P10721). The conditions noted are these: at 1 µM.
In assay [2] the test system is Mast/stem cell growth factor receptor Kit (Homo sapiens), P10721 [D816V]. The conditions noted are these: at 0.1 µM.
For assay [3] the test system is unchanged. The conditions noted are these: at 1 µM.
The subject of assay [4] is Mast/stem cell growth factor receptor Kit (Homo sapiens), P10721 [T670I]. The conditions noted are these: at 0.1 µM.
The test system is the same in assay [5]. The conditions noted are these: at 1 µM.
Assay [6] concerns Mast/stem cell growth factor receptor Kit (Homo sapiens), P10721 [V560G]. The conditions noted are these: at 0.1 µM.
Sequence of Mast/stem cell growth factor receptor Kit (Homo sapiens), P10721 [V560G] (P10721 whole entry V560G): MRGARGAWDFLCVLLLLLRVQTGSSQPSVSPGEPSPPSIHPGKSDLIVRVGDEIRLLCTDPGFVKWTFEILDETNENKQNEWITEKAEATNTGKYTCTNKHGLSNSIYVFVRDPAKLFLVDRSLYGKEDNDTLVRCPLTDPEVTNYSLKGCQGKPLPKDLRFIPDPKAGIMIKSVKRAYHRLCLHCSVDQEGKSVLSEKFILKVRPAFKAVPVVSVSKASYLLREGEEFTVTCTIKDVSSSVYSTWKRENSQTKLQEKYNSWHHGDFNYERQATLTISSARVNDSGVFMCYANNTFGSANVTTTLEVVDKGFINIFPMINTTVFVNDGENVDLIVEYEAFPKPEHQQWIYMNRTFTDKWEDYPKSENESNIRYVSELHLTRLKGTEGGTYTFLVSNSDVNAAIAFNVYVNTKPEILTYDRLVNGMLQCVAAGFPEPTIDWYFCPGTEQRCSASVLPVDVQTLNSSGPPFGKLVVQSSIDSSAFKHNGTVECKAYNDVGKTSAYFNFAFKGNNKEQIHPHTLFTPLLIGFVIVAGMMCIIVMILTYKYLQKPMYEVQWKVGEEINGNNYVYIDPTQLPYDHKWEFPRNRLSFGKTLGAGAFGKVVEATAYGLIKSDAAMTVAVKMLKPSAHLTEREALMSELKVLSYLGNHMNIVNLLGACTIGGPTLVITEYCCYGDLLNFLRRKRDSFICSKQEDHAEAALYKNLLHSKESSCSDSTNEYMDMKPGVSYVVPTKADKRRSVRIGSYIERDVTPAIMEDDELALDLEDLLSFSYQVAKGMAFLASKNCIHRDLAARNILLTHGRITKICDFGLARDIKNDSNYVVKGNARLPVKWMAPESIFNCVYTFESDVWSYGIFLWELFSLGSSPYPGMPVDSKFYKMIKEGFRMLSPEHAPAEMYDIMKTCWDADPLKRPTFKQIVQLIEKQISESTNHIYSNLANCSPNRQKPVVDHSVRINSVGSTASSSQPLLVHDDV
The test system is the same in assay [7]. The conditions noted are these: at 1 µM.
The target in assay [8] is Tyrosine-protein kinase Lck (Homo sapiens) (UniProt P06239). The conditions noted are these: at 0.1 µM.
Sequence of Tyrosine-protein kinase Lck (Homo sapiens) (P06239 2-509 limits assumed): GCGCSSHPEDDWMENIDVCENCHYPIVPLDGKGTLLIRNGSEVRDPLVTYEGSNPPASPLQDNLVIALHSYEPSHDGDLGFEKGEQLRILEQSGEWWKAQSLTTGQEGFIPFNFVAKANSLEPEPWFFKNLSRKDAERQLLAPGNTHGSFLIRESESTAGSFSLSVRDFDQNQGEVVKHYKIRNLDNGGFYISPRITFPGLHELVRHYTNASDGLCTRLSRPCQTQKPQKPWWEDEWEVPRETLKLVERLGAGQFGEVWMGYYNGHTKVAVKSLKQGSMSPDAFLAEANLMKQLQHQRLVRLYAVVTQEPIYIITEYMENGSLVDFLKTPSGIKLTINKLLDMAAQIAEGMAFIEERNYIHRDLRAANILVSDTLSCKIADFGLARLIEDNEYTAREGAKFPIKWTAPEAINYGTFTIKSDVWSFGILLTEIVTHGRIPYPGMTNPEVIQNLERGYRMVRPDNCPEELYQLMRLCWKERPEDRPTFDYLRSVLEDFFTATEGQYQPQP
Assay [9] shares this target. The conditions noted are these: at 1 µM.
Assay [10] concerns the target Leukocyte tyrosine kinase receptor (Homo sapiens) (UniProt P29376). The conditions noted are these: at 0.1 µM.

Sequence of Leukocyte tyrosine kinase receptor (Homo sapiens) (P29376 whole entry): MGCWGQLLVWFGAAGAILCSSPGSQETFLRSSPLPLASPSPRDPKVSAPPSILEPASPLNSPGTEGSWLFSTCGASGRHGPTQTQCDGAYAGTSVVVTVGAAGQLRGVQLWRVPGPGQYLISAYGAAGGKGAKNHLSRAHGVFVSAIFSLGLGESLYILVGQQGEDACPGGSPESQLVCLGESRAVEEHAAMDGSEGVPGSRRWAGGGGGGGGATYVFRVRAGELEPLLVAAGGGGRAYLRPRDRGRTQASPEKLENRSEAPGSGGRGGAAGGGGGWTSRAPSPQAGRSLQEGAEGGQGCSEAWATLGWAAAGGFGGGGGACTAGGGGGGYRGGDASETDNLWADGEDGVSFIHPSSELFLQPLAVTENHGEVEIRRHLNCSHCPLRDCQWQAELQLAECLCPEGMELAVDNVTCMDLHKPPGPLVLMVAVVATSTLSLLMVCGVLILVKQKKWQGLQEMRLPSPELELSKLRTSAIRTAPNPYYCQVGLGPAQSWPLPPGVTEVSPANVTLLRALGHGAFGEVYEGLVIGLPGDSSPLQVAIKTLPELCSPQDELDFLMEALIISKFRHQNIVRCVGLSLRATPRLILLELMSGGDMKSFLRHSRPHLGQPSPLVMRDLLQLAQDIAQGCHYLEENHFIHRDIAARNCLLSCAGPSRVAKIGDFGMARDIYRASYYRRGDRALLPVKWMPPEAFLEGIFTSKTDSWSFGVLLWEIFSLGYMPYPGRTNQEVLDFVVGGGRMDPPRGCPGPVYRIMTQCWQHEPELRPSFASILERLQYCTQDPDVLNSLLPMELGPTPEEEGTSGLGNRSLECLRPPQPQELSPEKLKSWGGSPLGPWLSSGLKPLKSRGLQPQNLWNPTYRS
Sequence of Mast/stem cell growth factor receptor Kit (Homo sapiens) (P10721 whole entry): as the sequence (P10721 whole entry V560G) above, with G560V counted along it
Sequence of Mast/stem cell growth factor receptor Kit (Homo sapiens), P10721 [D816V] (P10721 whole entry D816V): as the sequence (P10721 whole entry V560G) above, with G560V, D816V counted along it
Sequence of Mast/stem cell growth factor receptor Kit (Homo sapiens), P10721 [T670I] (P10721 whole entry T670I): as the sequence (P10721 whole entry V560G) above, with G560V, T670I counted along it

On to `COc1cccc(-n2ncc3c(N/N=C/c4ccc(S(C)(=O)=O)cc4)ncnc32)c1`, for which the inhibition in assay [1] is 61.6%; in assay [2] it was 1.61%; in assay [3], 9.23%; in [4], 7.49%; in assay [5], 44.8%; in assay [6] it was 1.83%. Besides, the inhibition worked out at 7.89% in [7], 37.7% in assay [8], 73.9% in assay [9] and 1.43% in assay [10].
`N#Cc1cccc(Nc2nccc(-c3cnn4ncccc34)n2)c1`: the inhibition in assay [1] amounted to 100%; in assay [2], 4.4%; in assay [3], 9.63%; in [4], 32.2%; in assay [5] it was 88.5%; in assay [6], 24.4%. The inhibition in [7] was found to be 71.6%; in assay [8], 4.61%; in assay [9], 18.3%; in assay [10] it was 6.31%.
For `COC(=O)Nc1nc2cc(Oc3ccc(NC(=O)Nc4cccc(Br)c4)cc3)ccc2[nH]1`, the inhibition came out at 100% in assay [1]; 2.97% in assay [2]; 4.47% in assay [3]; 33% in [4]; 56.8% in assay [5]; 69.5% in assay [6]. In addition, the inhibition in [7] is 86.4%; in [8], 5%; in [9], 10.5%; in assay [10], 3.48%.
Consider `Cc1ccc(NC(=O)CC2CC2)cc1-c1ccc(C(=O)NCC2CC2)cc1`, for which the inhibition in assay [1] is 5.34%; in [2], 4%; in [3], 3.9%; in [4] it was 2.39%; in assay [5], 3.24%; in assay [6] it was 1.38%. For the same compound, the inhibition in assay [7] came out at 2.75%; in [8] it was 1.18%; in assay [9], 3.82%; in [10], 4.18%.
Consider `OCc1ccc(-c2nc(-c3ccccn3)c(-c3ccc4c(c3)OCO4)[nH]2)cc1`, for which the inhibition in assay [1] was 3.32%; in assay [2] it was 4.26%; in [3] it was 1.86%; in [4], 3.18%; in [5], 0.71%; in assay [6], -1.45%. Moreover, the inhibition in [7] is 2.83%; in [8], 4.57%; in assay [9] it was 6.53%; in assay [10] it was 3.45%.
As to `COC(=O)c1cncc(/C=C/c2c(C)cc(O)cc2C)c1`, the inhibition was determined as 83.5% in [1]; 4.37% in assay [2]; 7.02% in [3]; 2.73% in assay [4]; 0.94% in assay [5]; 4.65% in assay [6]. The inhibition in assay [7] amounted to 41.8%; in assay [8], 5.78%; in assay [9], 30.5%; in [10], 3.77%.
For `COc1cccc(-n2nc(C)c3c(N/N=C(\C)c4ccncc4)ncnc32)c1`, the inhibition was 2.68% in assay [1]; -0.3% in [2]; -0.84% in assay [3]; -1.32% in assay [4]; 0.13% in [5]; 2.07% in [6]. For the same compound, the inhibition was found to be 0.19% in assay [7], 0.65% in assay [8], 2.98% in [9] and 1.52% in assay [10].
As to `C[C@@H](Oc1cc(-n2cnc3ccc(OC[C@@H](O)CO)cc32)sc1C(N)=O)c1ccccc1Cl`, the inhibition in assay [1] is 4.68%; in assay [2], -3.17%; in [3], 1.58%; in assay [4] it was -1.2%; in assay [5] it was 0.87%; in assay [6], 3.36%. The inhibition was 2.13% in assay [7], 1.2% in assay [8], 6.12% in assay [9] and -0.43% in assay [10].
With `NS(=O)(=O)c1ccc(NC=C2C(=O)Nc3ccc4ncsc4c32)cc1`, the inhibition in assay [1] came to 94.3%; in assay [2], 8.42%; in assay [3] it was 31%; in [4], 19.8%; in assay [5] it was 67.2%; in [6] it was 1.8%. The inhibition in [7] was 32%; in [8] it was 5.47%; in [9], 30.9%; in [10] it was 4.74%.
Turning to `c1ccc(Nc2ncc(-c3ccccc3)o2)cc1`, the inhibition amounted to 88.1% in assay [1]; 1.88% in assay [2]; 3.71% in [3]; 4.48% in assay [4]; 40% in [5]; 1.47% in [6]. The inhibition in assay [7] came to 50.4%; in assay [8], 3.52%; in assay [9] it was 10.9%; in assay [10] it was 6.86%.
With `NS(=O)(=O)c1ccc(N/N=C2\C(=O)Nc3ccc(Cl)cc32)cc1`, the inhibition in assay [1] stood at 89.8%; in assay [2], 1.33%; in assay [3], 3.24%; in [4], 5.37%; in assay [5], 41.2%; in assay [6] it was 2.89%. Further, the inhibition in assay [7] was 30.3%; in [8], 1.35%; in assay [9], 3.7%; in assay [10] it was 3.2%.
`Cc1nc(-c2ccccc2)n2nc(NCCCN3CCOCC3)ncc12`: the inhibition in assay [1] is 8.46%; in [2], 1.35%; in assay [3], 1.56%; in assay [4], 1.72%; in [5], 1.33%; in assay [6] it was -1.38%. Further, the inhibition came out at 0.39% in assay [7], 2.08% in assay [8], 5.01% in assay [9] and 2.89% in assay [10].
In the case of `Cc1ccc2c(-c3ccnc(Nc4cccc(C(F)(F)F)c4)n3)c(-c3ccccc3)nn2n1`, the inhibition in assay [1] was found to be 47.6%; in assay [2] it was 0.01%; in [3], 6.47%; in assay [4], 2.51%; in assay [5], 3.44%; in [6] it was 2.8%. Also, the inhibition in [7] was found to be 10.7%; in assay [8] it was 8.54%; in assay [9], 42%; in [10] it was 4.14%.
Take `CCS(=O)(=O)c1ccc(OC)c(Nc2ncc(-c3cccc(OC)c3)o2)c1`: the inhibition in assay [1] was 97%; in assay [2], 0.77%; in [3], 7.53%; in assay [4] it was 10.8%; in assay [5], 67.6%; in assay [6], 3.11%. Also, the inhibition in assay [7] came to 38.3%; in assay [8], 11.7%; in assay [9] it was 47.6%; in [10], 1.67%.
As to `Nc1ccc(C#Cc2cncnc2Nc2ccc(OCc3cccc(F)c3)c(Cl)c2)cc1`, the inhibition in assay [1] was 5.56%; in assay [2], 2.12%; in [3], 3.81%; in [4], 1.88%; in assay [5] it was 3.05%; in assay [6] it was -3.03%. Further, the inhibition was -1.6% in assay [7], 2.57% in assay [8], 4.92% in assay [9] and 3.5% in [10].
Turning to `N#Cc1c(NC(=O)c2ccccc2F)sc2c1CCCC2`, the inhibition was -1.43% in assay [1]; -1.25% in assay [2]; -3.62% in assay [3]; -0.75% in [4]; 0.26% in assay [5]; 2.34% in [6]. Further, the inhibition in assay [7] was 2.89%; in assay [8] it was 0.15%; in assay [9] it was 4.08%; in assay [10] it was -1.29%.

The inhibition is the drop in the measured response relative to a control, in per cent.
